Assay results reported in PubChem BioAssay (NCI).
Compounds without any hit were thinned out: in the full panel of roughly 83,000, 20% have a hit.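 Compound tested at a single concentration for 48 hours in 96-well plates; a percent growth value below 10 was scored as active.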 Unmarked numbers belong to inactive results. The source made the active and inactive calls.

What was measured:
Assay in all cases: NCI-60 one-dose screen, 48 h (100 = growth as untreated, 0 = no growth, -100 = all killed)
Settings in all cases: 10 µM unless noted
RPMI-8226 leukemia = system: RPMI-8226 leukemia
OVCAR-8 ovarian = system: OVCAR-8 ovarian
OVCAR-5 ovarian = system: OVCAR-5 ovarian
OVCAR-4 ovarian = system: OVCAR-4 ovarian
SK-OV-3 ovarian = system: SK-OV-3 ovarian
IGROV1 ovarian = system: IGROV1 ovarian
OVCAR-3 ovarian = system: OVCAR-3 ovarian
HS 578T breast = system: HS 578T breast
NCI/ADR-RES ovarian = system: NCI/ADR-RES ovarian
T-47D breast = system: T-47D breast
BT-549 breast = system: BT-549 breast
MDA-MB-435 melanoma = system: MDA-MB-435 melanoma
SW-620 colon = system: SW-620 colon
MCF7 breast = system: MCF7 breast
HCT-116 colon = system: HCT-116 colon
HCC-2998 colon = system: HCC-2998 colon
KM12 colon = system: KM12 colon

Structure (SMILES)	growth (RPMI-8226 leukemia)	growth (OVCAR-8 ovarian)	growth (OVCAR-5 ovarian)	growth (OVCAR-4 ovarian)	growth (SK-OV-3 ovarian)	growth (IGROV1 ovarian)	growth (OVCAR-3 ovarian)	growth (HS 578T breast)	growth (NCI/ADR-RES ovarian)	growth (T-47D breast)	growth (BT-549 breast)	growth (MDA-MB-435 melanoma)	growth (SW-620 colon)	growth (MCF7 breast)	growth (HCT-116 colon)	growth (HCC-2998 colon)	growth (KM12 colon)
COc1ccc2c(c1)OC13Oc4cc(OC)ccc4C=C1CCCCC3=C2	97.8%	92.5%	104%	104%	80.8%	99.3%	108%	99.4%	96.9%	67.6%	92%	105%	90.7%	75.2%	73.4%	97.7%	94.8%
O=C1c2ccccc2C(=O)c2c1oc1c2c(=O)[nH]c2ccc(Cl)cc21	4.83% (active)	-27.5% (active)	52.7%	-42% (active)	1.64% (active)	-3.63% (active)	-68.4% (active)	-7.55% (active)	22.3%	-58.1% (active)	38%	10.2%	-53% (active)	0.704% (active)	-12.2% (active)	65.1%	0.119% (active)
COc1cc(-c2cn(-c3ccc(Cl)c(Cl)c3)c(=O)[nH]2)cc(OC)c1OC	99.3%	95.1%	87.6%	98.9%	88.3%	136%	99.5%	95.3%	95.5%	90.1%	102%	96.4%	109%	87.7%	78.7%	99.9%	90.8%
COc1ccc2oc(=O)cc(-c3c(C#N)c(N)n4nc(N)c(C#N)c4c3C#N)c2c1	110%	111%	96.8%	111%	93.2%	94.4%	91.9%	104%	104%	84.1%	89.3%	113%	98%	105%	108%	96.6%	99%
Cc1cccc(C)c1NC(=O)CN(CC(C)C)CC(O)COc1ccccc1 (stereo not drawn)	89.2%	105%	99.9%	86.9%	90.1%	94.3%	111%	118%	86.7%	85.3%	82.4%	102%	93.6%	83.3%	86.8%	95.8%	100%
CC(=O)c1ccc(NC(=O)CSc2nnc(-c3cc(-c4ccc(C)cc4)nc4ccccc34)o2)cc1	7.74% (active)	49.3%	101%	-12.5% (active)	81.7%	57.3%	77.4%	23.3%	60.2%	44.8%	59.1%	80.9%	28.4%	26.6%	-7.47% (active)	102%	72%
C#C[C@@]1(O)[C@@H](CO)O[C@@H](n2cc(Br)c3c(N)ncnc32)[C@@H]1O	0.406% (active)	-0.359% (active)	18.8%	5.79% (active)	-8.02% (active)	-22.5% (active)	-25.5% (active)	-5.73% (active)	1.19% (active)	-20.1% (active)	-45.5% (active)	14.6%	-0.395% (active)	-18.4% (active)	3.16% (active)	-22% (active)	8.07% (active)
COC(=O)/C=C/c1cc(OC)c2c(c1)[C@@H](C(=O)OC)[C@H](c1ccc(OC)c(OC)c1)O2	12.6%	30.8%	77%	42.6%	66.8%	43.2%	-15.8% (active)	37.5%	16.6%	33.1%	36.7%	-42.3% (active)	30.4%	19.6%	15.9%	59.5%	27.6%
COc1ccc(-c2cc(-c3nnc(SCC(=O)Nc4ccc(/C(C)=N\O)cc4)n3-c3ccccc3)c3cc(OC)ccc3n2)cc1	66.7%	75.8%	102%	92.1%	79.9%	39.6%	77.4%	82.7%	71.3%	45.4%	63.7%	79.2%	82.1%			100%	61.1%
C#CC[C@@H]1C[C@]2(C)[C@H]3CC[C@@H]4[C@H]5[C@H](C(=C)C)CC[C@]5(C(=O)O)CC[C@@]4(C)[C@]3(C)CC[C@H]2C(C)(C)[C@H]1O	24.1%	45.8%	95.7%	-18.7% (active)	74.3%	60.2%	-33.5% (active)	33.4%	44%	51.1%		68.5%	33.1%	34.7%	9.2% (active)	64.7%	24.8%
C/C(=C\c1cnc(C)s1)[C@@H]1C[C@@H]2O[C@@H]2CCC[C@H](C)[C@H](O)[C@@H](C)C(=O)C(C)(C)[C@@H](O)CC(=O)O1	23.2%	48%	38.9%	52.5%	24.4%	38.7%	2.54% (active)	39.1%	6.61% (active)	33.6%		4.21% (active)	34.8%	17.1%	18.4%	18.6%	24.6%
CCCCCOC(=O)c1ccccc1O	102%	107%	105%	95.9%	92.2%	111%	102%	103%	110%	85.8%	93.4%	102%	105%	87.6%	98.9%		105%
C=C1C(=O)O[C@H]2[C@H]1CC/C(COC(=O)c1cn(C)c3ccccc13)=C\CC[C@@]1(C)O[C@@H]21	-29.5% (active)	-20.5% (active)	-25.5% (active)	-33.6% (active)	63%	-47.6% (active)	-72.1% (active)	12.7%	3.25% (active)	-56.3% (active)	-24.4% (active)	-51.2% (active)	-65.7% (active)	-46.1% (active)	-77.6% (active)		31.2%
CCCCc1n(Cc2ccc3ccccc3n2)cc[n+]1Cc1ccc2ccccc2c1	-7.1% (active)	2.38% (active)	24%	28.6%	-14% (active)	-14.7% (active)	5.59% (active)	16.6%	101%	-0.345% (active)	-16.9% (active)	1.33% (active)	11.2%			-6.38% (active)	-42.4% (active)
C=C1C(=O)O[C@H]2[C@H]1CC/C(C=Nc1c(N)cc(F)cc1Br)=C\CC[C@@]1(C)O[C@@H]21	12.8%	78.4%	103%	105%	87.3%	60.4%	50.9%	90.2%	109%	50%		83.2%	26.5%	24.4%	48.2%	109%	98.8%
O=C(CCc1nnco1)c1nc2ccc([N+](=O)[O-])cc2[nH]1	129%	105%	108%	105%	107%	97.6%	105%	102%	104%	101%	106%	106%	106%			93.4%	102%
C=C1C(=O)O[C@H]2[C@H]1CC/C(COC(=O)CCCCCCC(=O)OC/C1=C/CC[C@@]3(C)O[C@H]3[C@H]3OC(=O)C(=C)[C@@H]3CC1)=C\CC[C@@]1(C)O[C@@H]21	2.81% (active)	-18.7% (active)	61%	42.3%	94.6%	11.2%	-3.87% (active)	27.2%	46.6%	-18.1% (active)	49.4%	40.4%	14.8%	14.8%	-40.6% (active)		61.5%
COc1cc(F)c(-c2nc3c(C)cccc3n2Cc2c(F)cccc2F)c(F)c1	68.2%	90.5%	94.6%	77.6%	90.5%	69.4%	96.2%	91.6%	77.9%	71.4%	98.5%	94.8%	91.6%	78.5%	74.6%		90.1%
